Data taken from PubChem BioAssay (NCATS).
Active and inactive are the calls of the source. Calls come from the whole dose curve; as a rule, active = well fitted curve in the direction sought with a large enough effect; inactive = no such curve, though single readings can be large or run the other way.

The compounds below were run against Alpha-galactosidase A (Homo sapiens) (UniProt P06280) (assay: Counterscreen for Glucocerebrosidase Inhibitors: qHTS Assay for Human alpha-Galactosidase at pH 4.5 (AID 992)). Conditions: purified enzyme, fluorogenic substrate; series mostly up to 76.9 µM.
Source text: NIH Chemical Genomics Center [NCGC]
NIH Molecular Libraries Screening Centers Network [MLSCN]
PI Name: Zheng, Wei [NIH]
Alpha-galactosidase is a homodimeric glycoprotein that hydrolyzes the terminal alpha-galactosyl moieties from glycolipids and glycoproteins. Deficiency of this enzyme results in Fabry Disease with progressive accumulation of globotriaosylceramide and other glycosphingolipids in vascular endothelial cells that causes renal failure, myocardial infarction and stroke, and premature death in patients. It has reported that the improper folding and trafficking of alpha-galactosidase resulted from the genetic mutations may account for a significant numbers of Fabry patients. […] We optimized this alpha-galactosidase assay in 1536-well plate format for identifying the novel small molecule inhibitors with the structures other than the sugar analogs in order to develop the new pharmacological chaperones.
NCGC Assay Protocol Summary:
This is a fluorogenic enzyme assay with 4-Methylumbelliferyl alpha-D-galactopyranoside as the substrate and human […] as the enzyme preparation. Upon the hydrolysis of this fluorogenic substrate, the resulting product, […]. 4-Methyllumbelliferone, can be excited at 365 nm and emits at 440 nm which can be detected by a standard fluorescence plate reader. Data were normalized to the controls for basal activity (without enzyme) and 100% activity (with enzyme). In the AC50 values were determined from concentration-response data modeled with the standard Hill equation.
Assay buffer: 50 mM citric acid, 0.005% Tween-20, pH 4.5. (pH 4.5 is an optimal condition for this enzyme assay)
1536-well assay protocol for the human alpha-galactosidase:
(1) Add 2 ul/well of enzyme (2 nM final)
(2) Add 23 nL compounds in DMSO solution. The final titration was 0.7 nM to 77 uM.
(3) Add 1 ul of substrate (80 uM final)
(4) Incubate at room temperature for 20 min.
(5) Add 2 ul stop solution (1M NaOH and 1M Glycine mixture, pH 10)
(6) Detect the assay plate in a ViewLux plate reader (PerkinElmer) with Ex=365 nm and Em=440nm.
Keywords: Alpha-galactosidase, Fabry Disease, pharmacological chaperone, chaperone therapy, high throughput screening, alpha-galactosidase inhibitor, MLSMR, MLSCN, NIH Roadmap, qHTS and NCGC

Sequence of Alpha-galactosidase A (Homo sapiens) (P06280 whole entry, looked up): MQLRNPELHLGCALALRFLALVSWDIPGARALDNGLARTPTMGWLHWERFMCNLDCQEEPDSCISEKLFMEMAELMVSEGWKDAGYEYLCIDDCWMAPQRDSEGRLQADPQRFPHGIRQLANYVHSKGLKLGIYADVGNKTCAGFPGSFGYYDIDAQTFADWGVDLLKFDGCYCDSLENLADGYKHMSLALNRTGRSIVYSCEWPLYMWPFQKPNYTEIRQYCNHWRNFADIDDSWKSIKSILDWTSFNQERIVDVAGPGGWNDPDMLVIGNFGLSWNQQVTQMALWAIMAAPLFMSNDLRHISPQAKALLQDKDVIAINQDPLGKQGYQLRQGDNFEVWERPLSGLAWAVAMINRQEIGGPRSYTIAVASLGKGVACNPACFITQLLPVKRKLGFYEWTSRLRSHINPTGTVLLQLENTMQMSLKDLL

Q: With `O=C(Cc1ccc(Cl)c(Cl)c1)OCCN1CCCC1` as the compound, how does the outcome read?
A: inactive

Q: With `COc1ccc2c(c1)c(CC(=O)O)c(C)n2Cc1ccc(F)cc1` as the compound, how does the outcome read?
A: inactive

Q: Which outcome does the source give for `CCSC(N)=Nc1ccc(C(F)(F)F)cc1` here?
A: inactive

Q: With `NCCC(=O)NCCc1cnc[nH]1` as the compound, how does the outcome read?
A: inactive

Q: `CCCC(=O)NCCc1c2n(c3ccc(OC)cc13)Cc1ccccc1-2` was tested. Which outcome did it give?
A: inactive

Q: How did the outcome turn out when `NCCNC(=O)c1ccc(Cl)cc1` was run?
A: inactive

Q: `CCCNC[C@H](O)COc1ccccc1C(=O)CCc1ccccc1` was tested. Which outcome did it give?
A: inactive

Q: Which outcome does the source give for `N=C(N)SCCc1cccc(CCSC(=N)N)c1` here?
A: inactive

Q: `COC(=O)c1c(-c2cc(OC)c(OC)c(OC)c2)c2ccc(OCc3ccccn3)cc2c(=O)n1-c1ccc(N)cc1` was tested. Which outcome did it give?
A: inactive

Q: With `CC(C)CN(C)c1nc(N)c(C(=O)N=C(N)N)nc1Cl` as the compound, how does the outcome read?
A: inactive

Q: With `OC[C@H]1O[C@@H](n2cnc3c(NCCc4ccccc4)ncnc32)[C@H](O)[C@H]1O` as the compound, how does the outcome read?
A: inactive

Q: Which outcome does the source give for `NCCCCNS(=O)(=O)c1cccc2c(Cl)cccc12` here?
A: inactive

Q: Which outcome does the source give for `NC(=NCCC[C@H](N)C(=O)O)NO` here?
A: inactive

Q: With `CN(CCOc1ccc(C[C@H](Nc2ccccc2C(=O)c2ccccc2)C(=O)O)cc1)c1ccccn1` as the compound, how does the outcome read?
A: inactive

Q: Which outcome does the source give for `CC(=O)NCCc1ccc(O)c(O)c1` here?
A: inactive

Q: With `Oc1ccc(/C=C\c2cc(O)cc(O)c2)cc1` as the compound, how does the outcome read?
A: inactive

Q: `CCn1c(=O)c2[nH]c(-c3ccccc3)nc2n(CC)c1=O` was tested. Which outcome did it give?
A: inactive

Q: For `N=C1Sc2ccccc2C2=NCCCN12`, which outcome is on record?
A: inactive
